Data published in a collection of fitness landscapes (doi:10.1126/science.1257360).
Over roughly 140,000 sequences, “enrichment ratio after two sorts for PhoP signalling” has its median near 0; the highest 2% begin near 11. This excerpt belongs to a sample that is enriched for the highest values.

B1: PhoQ; a variant is named by its letters at X, in order, P23837 (parent)
chain: MKKLLRLFFPLSLRVRFLLATAAVVLVLSLAYGMVALIGYSVSFDKTTFRLLRGESNLFYTLAKWENNKLHVELPENIDKQSPTMTLIYDENGQLLWAQRDVPWLMKMIQPDWLKSNGFHEIEADVNDTSLLLSGDHSIQQQLQEVREDDDDAEMTHSVAVNVYPATSRMPKLTIVVVDTIPVELKSSYMVWSWFIYVLSANLLLVIPLLWVAAWWSLRPIEALAKEVRELEEHNRELLNPATTRELTSLVRNLNRLLKSERERYDKYRTTLTDLTHSLKTPLXXLQXXLRSLRSEKMSVSDAEPVMLEQISRISQQIGYYLHRASMRGGTLLSRELHPVAPLLDNLTSALNKVYQRKGVNISLDISPEISFVGEQNDFVEVMGNVLDNACKYCLEFVEISARQTDEHLYIVVEDDGPGIPLSKREVIFDRGQRVDTLRPGQGVGLAVAREITEQYEGKIVAGESMLGGARMEVIFGRQHSAPKDE

Variants of: B1
Test: enrichment ratio after two sorts for PhoP signalling (ratio (wild type AVST 3.29)); higher = more functional
Details: with PhoP (E. coli)

Variant | enrichment ratio
FMYR | ≤ 0.25
FQIQ | ≤ 0.25
MCFN | 4.25
DMST | ≤ 0.25
NMST | ≤ 0.25
AMST | 12.2
AKST | 6.32
HKST | ≤ 0.25
TKST | 15.4
YFCR | 0.754
YQIY | ≤ 0.25
WDCT | ≤ 0.25
TGCY | 8.48
RGCY | ≤ 0.25
GGCY | 16.1
MGCY | 29.2
QRCY | ≤ 0.25
MGWY | 4.8
QHTT | ≤ 0.25
KNTT | ≤ 0.25
ERTE | ≤ 0.25
QKMV | ≤ 0.25
TYTC | ≤ 0.25
MMSN | ≤ 0.25

Variant | enrichment ratio
KMSG | ≤ 0.25
NMSN | ≤ 0.25
TMSN | 12.5
TMSG | 24.1
DMSG | ≤ 0.25
PCVI | ≤ 0.25
GRTV | ≤ 0.25
QGSS | 14.4
QRSS | ≤ 0.25
FVSS | ≤ 0.25
QDSS | ≤ 0.25
QESS | 19.7
NESS | ≤ 0.25
TESS | 15
FFSS | ≤ 0.25
MESS | 5.15
IMKM | ≤ 0.25
LFRM | ≤ 0.25
TWVL | ≤ 0.25
WRGV | ≤ 0.25
KLPK | ≤ 0.25
EIYQ | ≤ 0.25
NECF | ≤ 0.25
MCCF | 4.87

Variant | enrichment ratio
CTCF | ≤ 0.25
YTCF | 2.21
SQCF | 11.4
SECF | 13.9
KCCF | ≤ 0.25
SNCF | 4.82
MECF | ≤ 0.25
SRCF | ≤ 0.25
STCF | 15.9
SCCF | 13.7
PQGD | ≤ 0.25
YMHS | ≤ 0.25
GKRI | ≤ 0.25
SAIV | 3.88
ERRA | ≤ 0.25
TTCF | 17.7
MTCF | 1.4
LTCF | ≤ 0.25
IHTH | ≤ 0.25
LQWA | ≤ 0.25
KAME | ≤ 0.25
TAME | 15.7
TAMY | 17.4
NAMY | ≤ 0.25

Variant | enrichment ratio
TAIE | ≤ 0.25
KAMY | ≤ 0.25
RLHS | ≤ 0.25
THTF | 0.991
SFPM | ≤ 0.25
RSPG | ≤ 0.25
QTHL | 4.03
KSHL | ≤ 0.25
KAHL | ≤ 0.25
YAHL | ≤ 0.25
QAHL | 16.7
QGHL | 18.3
IAHL | ≤ 0.25
THHL | 2.02
FFHL | ≤ 0.25
TAHL | 17.4
QSHL | 13.5
NAHL | ≤ 0.25
KINI | ≤ 0.25
SEPT | ≤ 0.25
NNGF | ≤ 0.25
LQLD | ≤ 0.25
NKMF | ≤ 0.25
QAHK | ≤ 0.25

Variant | enrichment ratio
QLNF | ≤ 0.25
QAHM | 22.3
QAQF | ≤ 0.25
QDHM | ≤ 0.25
NANF | ≤ 0.25
YAHM | ≤ 0.25
QAHF | 15.5
QANF | 21
KANF | ≤ 0.25
QQNF | 16.3
NQNF | ≤ 0.25
HNRG | ≤ 0.25
WPAL | ≤ 0.25
GSVC | ≤ 0.25
LGSN | ≤ 0.25
MHVR | ≤ 0.25
WLSV | ≤ 0.25
WRAR | ≤ 0.25
KRNR | ≤ 0.25
ECFS | ≤ 0.25
AINF | 1.66
ANNF | 12.9
GTNF | ≤ 0.25
SCNF | 14.3

Variant | enrichment ratio
AHNF | 9.49
KYNF | ≤ 0.25
TTNF | 6.07
YTNF | ≤ 0.25
STNF | 12.6
CTNF | ≤ 0.25
SLNF | 1.82
ATNF | 20.9
PREH | ≤ 0.25
GASC | ≤ 0.25
FFHE | ≤ 0.25
DQPT | ≤ 0.25
LMDV | ≤ 0.25
FSAH | 0.363
SQND | ≤ 0.25
IRPQ | ≤ 0.25
YYNE | ≤ 0.25
GEGM | ≤ 0.25
GEVA | ≤ 0.25
GEVG | 8.67
GEVM | 13.6
GEVY | 15.9
GEYY | ≤ 0.25
ISQH | ≤ 0.25

Variant | enrichment ratio
HWRW | ≤ 0.25
LGRG | ≤ 0.25
HLTF | ≤ 0.25
GIMD | ≤ 0.25
GNAM | 35.8
MNAM | 1.4
TNAM | 15.7
GIRM | ≤ 0.25
TNCK | ≤ 0.25
GMAM | 24.3
LNAM | ≤ 0.25
NNAM | ≤ 0.25
GMGM | ≤ 0.25
GMTM | ≤ 0.25
GIAM | 33.4
RPAK | ≤ 0.25
YHSF | ≤ 0.25
QLDG | ≤ 0.25
PCCG | ≤ 0.25
DCDI | ≤ 0.25
YLVR | ≤ 0.25
QLDF | ≤ 0.25
IHCL | ≤ 0.25
FHCR | ≤ 0.25

Variant | enrichment ratio
VVAM | ≤ 0.25
LQPE | ≤ 0.25
YRAY | ≤ 0.25
SGLA | 8.41
SGNT | ≤ 0.25
SGLT | 12.3
SGDK | ≤ 0.25
SGLI | 16.2
SGDN | ≤ 0.25
KDVP | ≤ 0.25
RAKD | ≤ 0.25
WISW | ≤ 0.25
ADSW | ≤ 0.25
AQSI | 18.6
HKSI | ≤ 0.25
TISK | 3.65
KKSI | ≤ 0.25
TISI | 16.9
ARSI | ≤ 0.25
AISW | 11.4
TISR | 6.92
TKSI | 14.9
AQRK | ≤ 0.25
SLDN | ≤ 0.25

Variant | enrichment ratio
QVPH | ≤ 0.25
WSQP | ≤ 0.25
DYLR | ≤ 0.25
WNLT | ≤ 0.25
RHIF | ≤ 0.25
HCDL | ≤ 0.25
AKSI | 22.7
AISI | 22
ADSI | ≤ 0.25
WISI | ≤ 0.25
AKDH | ≤ 0.25
AHSI | ≤ 0.25
ENLY | ≤ 0.25
RIVL | ≤ 0.25
YQAH | ≤ 0.25
TFMT | ≤ 0.25
HYLI | ≤ 0.25
HGLI | 13.3
NVLI | ≤ 0.25
LNLI | ≤ 0.25
HGCI | 17.9
GILI | 8.37
HGCS | ≤ 0.25
HGDK | ≤ 0.25

Variant | enrichment ratio
HGCK | ≤ 0.25
GVLA | 4.95
GVLI | 15.6
GNLI | 15.8
LTRF | ≤ 0.25
QPSN | ≤ 0.25
PTQL | ≤ 0.25
YSHY | ≤ 0.25
CNHF | ≤ 0.25
NGLI | 2.73
TGLI | 12.2
CFLI | ≤ 0.25
WGLA | ≤ 0.25
CNLI | 12.7
WGLI | 13.6
WGLT | ≤ 0.25
FFLI | ≤ 0.25
RGLI | ≤ 0.25
QGLI | 13.3
QGDK | ≤ 0.25
VTWM | ≤ 0.25
QDLV | ≤ 0.25
WQPN | ≤ 0.25
FGKS | ≤ 0.25

Variant | enrichment ratio
AKLI | 4.91
MGDK | ≤ 0.25
MGLS | 5.14
MGLI | 14.4
YHLI | ≤ 0.25
GGLI | 11.9
MKLI | 3.78
TKLI | 13
NILI | 0.917
PKIA | ≤ 0.25
NPEC | ≤ 0.25
DYPI | ≤ 0.25
HHAA | ≤ 0.25
VYEG | ≤ 0.25
GTRK | ≤ 0.25
AKAK | ≤ 0.25
DHNF | ≤ 0.25
WHAF | ≤ 0.25
SGVN | 16.8
TGVN | 5.82
SGGD | ≤ 0.25
SGQN | ≤ 0.25
SGVS | 13
SGVK | ≤ 0.25

Variant | enrichment ratio
SGQH | 11.9
SGPN | ≤ 0.25
SGVA | 19
SGVG | 5.22
SGKH | ≤ 0.25
SGWI | 2.76
VDSY | ≤ 0.25
ELCR | ≤ 0.25
DCKP | ≤ 0.25
MYPK | ≤ 0.25
EFWG | ≤ 0.25
AFDK | ≤ 0.25
FLSH | ≤ 0.25
MHCH | ≤ 0.25
SEFH | 4.4
EFPG | ≤ 0.25
REIT | ≤ 0.25
HGRF | ≤ 0.25
TGVQ | 7.73
SGGG | ≤ 0.25
SGVM | 13.3
SGGM | 8.79
SGWM | 9.28
SGVQ | 20.5

Variant | enrichment ratio
HQTQ | ≤ 0.25
KFHQ | ≤ 0.25
PSSG | ≤ 0.25
AGQH | ≤ 0.25
HPFG | ≤ 0.25
NWHP | ≤ 0.25
LKHK | ≤ 0.25
VSCM | 13.1
FSCM | 16.6
TSCM | 25.8
FCCM | ≤ 0.25
VSCK | ≤ 0.25
LCCM | ≤ 0.25
RSCM | ≤ 0.25
KCCM | ≤ 0.25
VCCM | 13.1
NSCM | ≤ 0.25
KSCM | ≤ 0.25
MMCM | ≤ 0.25
